Measurements from PubChem BioAssay (NCATS).
Records with an inconclusive call do not appear. Entries that show only a call come without a potency. The source made the active and inactive calls. The call rests on the fitted dose curve; in most records, active means well fitted inhibition curve with a large enough effect; inconclusive means small, poorly fitted or top-dose-only effect; inactive means no such curve, though single readings can be large or run the other way.
Potency means the concentration at half of the fitted maximal effect.

These compounds were tested against Retinaldehyde dehydrogenase 3 (Homo sapiens) (UniProt P47895) (assay: qHTS for Inhibitors of the Aldehyde Dehydrogenase Family (ALDH1A3) Confirmatory screens (AID 2061311; further: nearly all actives have a fitted effect of over 60% in size)). Conditions: ALDH inhibition qHTS; series mostly up to 46 µM.
`Fc1cccc(Cc2noc(-c3nc(-c4ccccc4)no3)n2)c1` was tested, and the Potency was “inactive”.
`COc1ccc(C)cc1NC(=O)N1CCC(OC2CCN(Cc3ccccc3)CC2)CC1` was tested, and the Potency was “inactive”.
For `Cc1nonc1OCCn1cc(-c2ccc(CO)o2)nn1`, the Potency was “inactive”.
For `COc1ccccc1-c1ccc2ncc(Nc3cccc(O)c3)n2n1`, the Potency was “inactive”.
With `Fc1cccc(Cc2noc(-c3nc(-c4ccc5c(c4)OCO5)no3)n2)c1` the Potency was “inactive”.
`CCCOc1ccc(C(=O)Nc2ccc(NC(=O)c3cccc(Cl)c3)cc2)cc1` was tested, and the Potency was “inactive”.
For `O=C(O)c1cc(Br)c(O)c2ncccc12`, the Potency was “inactive”.
`N#Cc1cccc(C(=O)Nc2ccc([C@H]3OCC(=O)N(C4CCOCC4)[C@@H]3CO)cc2)c1` was tested, and the Potency was “inactive”.
In the case of `COc1cccc(CNc2ccc(S(=O)(=O)Nc3ccc(N4CCNCC4)nc3)cc2)c1O`, the Potency was 15.9 µM (active).
In the case of `CCC(=O)NC(C)c1cc(Cl)c2ccccc2c1O` (configuration not stated), the Potency was 12.7 µM (active).
With `CNCc1ccc(N2CCCC2)cc1` the Potency was “inactive”.
In the case of `O=c1c2cnn(-c3ccc(Cl)cc3)c2ncn1Cc1cccc(C(F)(F)F)c1`, the Potency was “inactive”.
With `CCOCc1ccccc1Nc1ncnc2onc(-c3ccc(Cl)cc3)c12` the Potency was “inactive”.
In the case of `O=C(Nc1ccc([C@@H](O)[C@H]2COCC(=O)N2CCCc2ccccc2)cc1)C1CCC1`, the Potency was “inactive”.
`Cc1ccc(N[S+](=O)([O-])c2cc3c(cc2N[C@@H](C)CO)NC(=O)CC3)cc1N[C@@H](C)CO` was tested, and the Potency was 14.2 µM (active).
For `CCc1nn2c(=O)c(S(=O)(=O)Nc3ccc(C)cc3C)c(C)nc2s1`, the Potency was “inactive”.
`O=S(=O)(Nc1nc2ccccc2s1)c1ccc(NCc2ccc(Br)cc2O)cc1` was tested, and the Potency was 14.2 µM (active).
